According to PubChem BioAssay AID488815 (Broad Institute, 2010):
Results with a measured potency or affinity are listed apart. Results filed as inconclusive are left out. No rule for the calls is given here.

These compounds were tested against CAAX prenyl protease 1 (Saccharomyces cerevisiae (strain ATCC 204508 / S288c)) (UniProt P47154) (assay: yeast CAAX protease Ste24 inhibition – biochemical, S. cerevisiae, plate reader, cherry-pick, dose response (AID 488815;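 also: 0% = neutral control wells and -100% = no enzyme wells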)). Settings: series mostly up to 10 µM; activity change, negative = inhibition: at the top concentration.
Sequence of CAAX prenyl protease 1 (Saccharomyces cerevisiae (strain ATCC 204508 / S288c)) (P47154 whole entry, looked up): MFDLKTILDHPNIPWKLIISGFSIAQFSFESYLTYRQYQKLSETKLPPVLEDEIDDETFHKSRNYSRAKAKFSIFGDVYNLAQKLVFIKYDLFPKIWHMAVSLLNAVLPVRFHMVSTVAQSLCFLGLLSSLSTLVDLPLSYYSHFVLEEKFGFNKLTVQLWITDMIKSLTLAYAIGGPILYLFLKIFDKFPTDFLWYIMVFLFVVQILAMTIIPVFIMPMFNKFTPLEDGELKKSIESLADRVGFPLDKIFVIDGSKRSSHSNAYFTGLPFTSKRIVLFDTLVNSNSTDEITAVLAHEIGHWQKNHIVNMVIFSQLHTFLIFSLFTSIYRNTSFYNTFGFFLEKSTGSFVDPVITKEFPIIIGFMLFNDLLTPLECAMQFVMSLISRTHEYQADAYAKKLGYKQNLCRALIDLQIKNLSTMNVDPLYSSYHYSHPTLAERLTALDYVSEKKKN

Activity change, negative = inhibition, inactive:
COCCN1C(=O)/C(=C/c2ccc(Oc3ccc([N+](=O)[O-])cn3)c(OC)c2)SC1=Nc1ccccc1 2.64%
C/C(CC(=O)NCc1ccco1)=N\NC(=O)c1ccc([N+](=O)[O-])cc1Cl 51.8%
O=C(c1cnc2n(c1=O)CCS2)N1CCN(C(c2ccccc2)c2ccc(Cl)cc2)CC1 (stereo not drawn) 24%
O=C(CCNS(=O)(=O)c1ccc2[nH]c(=O)oc2c1)NCc1ccccc1 8.12%
O=C(Nc1ccccc1-c1nc2ccccc2[nH]1)c1ccc(N2C(=O)CCC2=O)cc1 30.1%
Cc1cccc(N2C(=O)c3cccc4c(N5CCCCC5)c([N+](=O)[O-])cc(c34)C2=O)c1C 24.1%
CN(C)CCN(C(=O)c1ccc2ccccc2c1)c1nc2ccc(F)cc2s1 41.2%
CC1=C(C(=O)OCc2ccccc2)C(c2ccc(-c3ccccc3)cc2)NC(=O)N1CCCC(=O)O (stereo not drawn) 21.9%
Clc1ccc(CN2CCc3c([nH]c4ccccc34)C2)cc1Cl -22.6%
COc1ccc(-c2nc3ncccc3o2)cc1NC(=O)c1ccco1 23.7%
Cc1nc(-c2ccc(Cl)cc2)sc1C1(C)CC(c2ccccc2Br)=NO1 (stereo not drawn) 29.5%
CS(=O)(=O)Nc1ccccc1C(=O)NC1CC2CCC1C2 (stereo not drawn) 8.71%
Nc1c(Cl)cc(C2=NCCn3nc4cc(C(F)(F)F)ccc4c32)cc1Cl -4.63%
Cc1nc(SC(C(=O)c2ccccc2)c2ccccc2)nc2ccccc12 (stereo not drawn) 23%
Cc1cc(N)c2cc(NC(=O)/C=C/c3ccccc3Cl)ccc2n1 -21.1%
CN(C)S(=O)(=O)c1ccc(NC(=O)/C=C/c2ccccc2Cl)cc1 19.3%
CC1CCc2c(sc(NC(=O)COC(=O)c3ccccc3NCc3ccco3)c2C#N)C1 (stereo not drawn) -174%
COc1ccc(-n2nc(C(=O)NCC(=O)N3CCC(C)CC3)c3ccccc3c2=O)cc1 23.7%
CCC1CCCCN1C(=O)NC(=O)c1ccccc1 (stereo not drawn) 29%
CN(C(=O)c1ccc2c(c1)SC1=NS(=O)(=O)CCN12)C(c1ccccc1)c1ccccc1 2.89%
CCCCNC(=S)NNC(=O)CCn1cc(C)cn1 35.5%
CN1C(=O)/C(=C/c2cccc(Cl)c2)Sc2ccc(C(=O)N3CCOCC3)cc21 31.2%
O=C1NC2(C=Cc3c(ccc4ccccc34)O2)Oc2ccccc21 (stereo not drawn) 2.33%
